Screen size: about 30,000 compounds; about 580 (1.9%) were called active. This is one part of a sample in which actives are shown more often than they occur. Cut-off read from the data, not from the text of the source: active = inhibition above about 43%; inactive = the rest.

Consider 86 compounds from PubChem BioAssay AID1259251 (The Scripps Research Institute Molecular Screening Center, 2017).

Serine/threonine-protein kinase ULK1 (Homo sapiens), sequence (O75385 whole entry, looked up): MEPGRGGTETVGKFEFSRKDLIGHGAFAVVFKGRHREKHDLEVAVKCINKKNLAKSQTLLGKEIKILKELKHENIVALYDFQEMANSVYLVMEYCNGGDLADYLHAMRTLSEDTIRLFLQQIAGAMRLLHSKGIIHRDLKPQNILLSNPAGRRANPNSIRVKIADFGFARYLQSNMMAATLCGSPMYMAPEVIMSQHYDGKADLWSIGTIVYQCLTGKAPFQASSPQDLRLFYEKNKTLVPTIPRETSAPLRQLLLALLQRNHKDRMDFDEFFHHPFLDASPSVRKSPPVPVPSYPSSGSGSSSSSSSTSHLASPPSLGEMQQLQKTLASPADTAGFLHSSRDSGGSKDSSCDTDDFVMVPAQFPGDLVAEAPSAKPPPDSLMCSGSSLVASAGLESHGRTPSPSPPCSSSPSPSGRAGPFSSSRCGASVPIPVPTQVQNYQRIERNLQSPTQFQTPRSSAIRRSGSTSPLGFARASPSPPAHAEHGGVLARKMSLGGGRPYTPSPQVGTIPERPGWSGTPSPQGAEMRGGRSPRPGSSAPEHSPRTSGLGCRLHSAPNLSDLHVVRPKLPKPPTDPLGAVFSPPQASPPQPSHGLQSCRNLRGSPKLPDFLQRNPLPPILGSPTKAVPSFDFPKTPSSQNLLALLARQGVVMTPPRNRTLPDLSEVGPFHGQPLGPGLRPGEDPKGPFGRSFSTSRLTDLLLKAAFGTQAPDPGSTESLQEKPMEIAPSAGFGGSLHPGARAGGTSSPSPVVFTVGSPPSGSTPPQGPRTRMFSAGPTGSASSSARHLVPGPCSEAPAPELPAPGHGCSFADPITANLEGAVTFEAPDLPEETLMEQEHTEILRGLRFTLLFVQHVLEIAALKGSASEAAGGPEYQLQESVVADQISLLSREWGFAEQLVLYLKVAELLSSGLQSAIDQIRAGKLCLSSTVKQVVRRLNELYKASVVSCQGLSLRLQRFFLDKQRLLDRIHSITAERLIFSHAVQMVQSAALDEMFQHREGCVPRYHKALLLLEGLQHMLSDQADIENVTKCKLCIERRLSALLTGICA

This assay addresses Serine/threonine-protein kinase ULK1 (Homo sapiens) (UniProt O75385). The assay is described as follows: ULK1 kinase inhibitors, primary screen, biochemical, AlphaScreen (AID 1259251).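 Note: 0% = median of compound wells and 100% = no enzyme.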 Particulars: AlphaScreen Atg13 phosphorylation by ULK1, luminescence; at 5.96 µM; active compounds read high. On the technique in general: In Alpha technology, singlet oxygen from a donor bead excites a nearby acceptor bead.
The inhibition is the relative decrease from the control value, in per cent. Take `CC(=O)c1cccc(-c2nc3c(Nc4ccc(N5CCOCC5)cc4)ncnc3n2C(C)C)c1`: the inhibition is 67.5% (active).

For the compound `c1ccc(Oc2cc(NC3CC3)ncn2)cc1`, the inhibition was 4.64% (inactive).

As for `COc1ccc2c(c1)CC(C(=O)Nc1ccc(-c3cn[nH]c3)cc1OCCN(C)C)CO2` (stereo unspecified), the inhibition is 7.42% (inactive).

Regarding `OCCNc1nc(Nc2ccccn2)nc2nc[nH]c12`, the inhibition is 8.19% (inactive).

With `O=C(Nc1ccc2[nH]ncc2c1)c1ccnc(OC2CCN(Cc3ccccc3)CC2)c1`, the inhibition is -8.14% (inactive).

For `Nc1nc(Nc2cnccn2)cc(NC2CCN(Cc3ccccc3)CC2)n1`, the inhibition was -0.08% (inactive).

For the compound `CCN(CC)C(=O)C1CCCN(c2nc3ccc(C(=O)Nc4ccc(NC(C)=O)cc4)cc3s2)C1` (stereo unspecified), the inhibition was -20.8% (inactive).

Turning to `CC(=O)Nc1ccc(Nc2nc(Nc3ccccn3)ncc2C)cc1`, the inhibition is 8.71% (inactive).

On to `COc1cc2nc(Nc3nccc4ccccc34)nc(NCc3cccc(C(F)(F)F)c3)c2cc1OC`, for which the inhibition is -3.82% (inactive).

For `OCC1CCCN1c1nc(NC2CCN(Cc3ccccc3)CC2)c2ncn(Cc3ccc(C(F)(F)F)cc3)c2n1` (stereo unspecified), the inhibition is -14.8% (inactive).

For the compound `CC(=O)c1cccc(-c2nc3ncnc(NCc4nc5ccccc5[nH]4)c3[nH]2)c1`, the inhibition was -5.39% (inactive).

As for `CC(C)n1c(-c2csc3ccccc23)nc2c(NCc3ccccc3)ncnc21`, the inhibition is 0% (inactive).

`c1ccc(-n2cnc(-c3ccnc(Nc4ccc(N5CCOCC5)cc4)c3)n2)cc1`: the inhibition is -3.17% (inactive).

Regarding `Cc1nn(C)c(C)c1-c1cccc(C(=O)NCCN(C(C)C)C(C)C)n1`, the inhibition was -2.03% (inactive).

Consider `CC(C)n1cnc2c(NC3CCN(Cc4ccccc4)CC3)nc(Nc3ccc(N4CCOCC4)cc3)nc21`, for which the inhibition was 11.3% (inactive).

`Fc1cc(-c2nc(Nc3ccc(CN4CCOCC4)cc3)ncc2F)cc(N2CCOCC2)c1`: the inhibition was 13.5% (inactive).

As for `CC(C)n1c(N2CCOCC2)nc2c(NCc3ccccc3)ncnc21`, the inhibition was -2.96% (inactive).

As to `O=C1CCCN1CCn1cnc2c(Nc3ccc(N4CCOCC4)cc3)nc(NCc3ccc4c(c3)OCO4)nc21`, the inhibition was 11.6% (inactive).

Regarding `Cc1c[nH]c2ncnc(-c3ccc4c(C(=O)Nc5cccc(C(=O)NC(C)C)c5)n(CC5CC5)nc4c3)c12`, the inhibition is 50.2% (active).

As to `COc1cc(NC(=O)c2cnc(Nc3ccc(C(F)(F)F)cc3)s2)cc(OC)c1OC`, the inhibition was -10.3% (inactive).

For `CC(C)(C)c1nc(-c2cccc(NS(=O)(=O)c3c(F)cccc3F)c2F)c(-c2ccnc(N)n2)s1`, the inhibition is 66.2% (active).

Turning to `CC(C)c1nc2ccc(-c3ccnn3C)cc2c(=O)[nH]1`, the inhibition is -1.76% (inactive).

`CC(C)n1cnc2c(NCc3cccnc3)nc(Nc3ccc(N4CCOCC4)cc3)nc21`: the inhibition was 1.97% (inactive).

On to `OCC1CCCN1c1nc2ncnc(NC3CC3)c2[nH]1` (stereo unspecified), for which the inhibition is 1.11% (inactive).

Turning to `Cn1cc(-c2nc(Nc3ccc(-n4cnc(N5CCC(O)CC5)n4)cc3)ncc2Br)cn1`, the inhibition was 85.1% (active).

Turning to `CN(C)c1cccc(Nc2cc(C(=O)NC3CC3)c3ccccc3n2)c1`, the inhibition is 4.11% (inactive).

`CNC(=O)c1cc(F)ccc1Nc1cc(Nc2ccc3[nH]ncc3c2)ncc1C(F)(F)F`: the inhibition is 78.3% (active).

On to `O=C(NCc1cccc(C(F)(F)F)c1)c1cnc(NCCCN2CCCC2=O)s1`, for which the inhibition was -7.22% (inactive).

As to `Cc1ccc(CNC(=O)c2cn(C)c3c(=O)n(-c4ccccc4)c(=O)[nH]c23)cc1`, the inhibition was 1.67% (inactive).

As for `c1cc(-c2ocnc2-c2ncco2)cc(Nc2ccc(N3CCOCC3)cc2)n1`, the inhibition was -5.51% (inactive).

For the compound `O=C(NCCc1ccc(O)cc1)c1csc(Nc2cnccn2)n1`, the inhibition was 12.4% (inactive).

`CNC(=O)c1ccccc1Nc1cc(NC(=O)Cc2ccc(F)c(F)c2)ncc1C(F)(F)F`: the inhibition was 32.8% (inactive).

Take `COc1cc(N2CCOCC2)ccc1Nc1cc(Nc2ccccc2C(N)=O)ccn1`: the inhibition was 7.87% (inactive).

In the case of `O=C1Cc2cc(Nc3cc(Nc4ccccn4)c(C(F)(F)F)cn3)ccc2N1`, the inhibition is 38.2% (inactive).

In the case of `CN1CCN(c2ncn(-c3ccc(Nc4nccc(-c5ccc(NS(C)(=O)=O)cc5)n4)cc3)n2)CC1`, the inhibition is 63.3% (active).

As for `CCN(CC)C(=O)C1CCCN(c2nc(NCCOc3ccccc3)c3ncn(C(C)C)c3n2)C1` (stereo unspecified), the inhibition was 4.04% (inactive).

Take `COc1ccc2c(c1)CC(C(=O)Nc1nc3ccc(-c4cn[nH]c4C)cc3s1)CO2` (stereo unspecified): the inhibition is -7.18% (inactive).

As for `CN1CCN(C(=O)c2ccc(-c3cc(NCc4cccc(C(F)(F)F)c4)ncn3)cc2)CC1`, the inhibition is -4.67% (inactive).

For `CNC(=O)c1ccccc1Nc1cc(NC(=O)C(F)(F)c2ccccc2)ncc1C(F)(F)F`, the inhibition was 61.2% (active).

In the case of `CNC(=O)c1ccccc1Nc1cc(NC(=O)C2(c3ccccc3)CC2)ncc1C(F)(F)F`, the inhibition is -23.5% (inactive).

With `c1ccc(CN2CCC(Nc3nc(Nc4ccc(N5CCOCC5)cc4)c4ncn(C5CCCCC5)c4n3)CC2)cc1`, the inhibition was 50.8% (active).

For `Cc1cccc(C(=O)NCc2ccccc2)c1N1CCC2(CC1)OCCO2`, the inhibition was 4.05% (inactive).

In the case of `COc1ccc(Oc2ncc(-c3ccc(OC)cc3)cn2)cc1`, the inhibition is -2.6% (inactive).

Regarding `COc1cc(C(=O)N2CCOCC2)ccc1Nc1cc(NCc2cccc(S(C)(=O)=O)c2)c(C(F)(F)F)cn1`, the inhibition was -14.6% (inactive).

Consider `CN(C)c1cccc(Nc2nccc(NCc3ccccc3)n2)c1`, for which the inhibition was 1.8% (inactive).

For `O=C(NCCOc1ccccc1)c1ccc2nc(N3CCN(Cc4ccc5c(c4)OCO5)CC3)sc2c1`, the inhibition was 1.44% (inactive).

For `Fc1ccc(CNc2ncc3ccc(-c4cn[nH]c4)cc3c2Cl)cc1`, the inhibition was 70.6% (active).

With `COc1cc(OC)nc(Oc2ccccc2/C=N/N(C)C(N)=S)n1`, the inhibition is 10.3% (inactive).

As to `CCCNC(=O)Cc1cn(-c2ccc(Nc3ccc(-n4ccnc4)cc3)nn2)c2ccccc12`, the inhibition was 0.04% (inactive).

Take `COc1cc2nc(-c3cccc(N)c3)nc(NCCN3CCOCC3)c2cc1OC`: the inhibition was -4.6% (inactive).

`CCCNc1nc(NCc2cccnc2)nc2c1ncn2Cc1ccc(C(F)(F)F)cc1`: the inhibition was -9.26% (inactive).

In the case of `O=C(Nc1ccc(-c2cn[nH]c2)cc1)C1CCc2ccccc2O1` (stereo unspecified), the inhibition was 12.4% (inactive).

Consider `CC(C)NC(=O)c1cccc(NC(=O)Nc2ccc(-c3ccnc(N)n3)cc2)c1`, for which the inhibition was 1.02% (inactive).

As to `CC(=O)Nc1ccc(Nc2cc(Nc3ccccn3)nc(N)n2)cc1`, the inhibition was -21.9% (inactive).

As for `Cc1ncn(-c2ccc(Nc3ncc(-c4cnn(C)c4)c(-c4cnn(C)c4)n3)cc2)n1`, the inhibition is -7.3% (inactive).

On to `Cc1ccc(C)c(NS(=O)(=O)c2ccc3c(c2)OCCCO3)c1`, for which the inhibition was 0.58% (inactive).

On to `CNC(=O)c1ccccc1Nc1nc(Nc2ccc(-n3cnc(-c4ccc(C)nc4)n3)cc2)ncc1Cl`, for which the inhibition was 8.9% (inactive).

With `O=C(Nc1nc2c(s1)CN(Cc1ccccc1)CC2)c1cc(Cl)ccc1Cl`, the inhibition is -4.96% (inactive).

For the compound `Cc1nn(C)c(C)c1-c1nc2ccc(C(=O)NCCO)cc2s1`, the inhibition is 1.9% (inactive).

Take `Cn1nccc1-c1cc(F)cc(-c2ccnc(Nc3ccc(-n4cnc(N5CCOCC5)n4)cc3)n2)c1`: the inhibition was 10.3% (inactive).

For the compound `FC(F)(F)c1cnc(Nc2ccc(N3CCOCC3)cc2)cc1-n1ncc2ccccc21`, the inhibition is 2.76% (inactive).

Turning to `CCN(CC)CCNC(=O)c1cc(S(C)(=O)=O)ccc1OC`, the inhibition was 13% (inactive).

As for `Cc1ncc2c(NCCCN3CCOCC3)nc3ccccc3n12`, the inhibition is 12.3% (inactive).

Take `COc1cc(Nc2nc(NCc3cccc(C(F)(F)F)c3)c3ncn(C4CCCCC4)c3n2)cc(OC)c1OC`: the inhibition is -5.25% (inactive).

Consider `O=C(NCCO)c1cc(Nc2ccc3[nH]ncc3c2)ccn1`, for which the inhibition is -10.8% (inactive).

For the compound `Cc1noc(C)c1-c1nc(N)c2ncn(-c3ccccc3)c2n1`, the inhibition is 29.2% (inactive).

In the case of `COc1ccc(CCNC(=O)c2cnc(-c3cccs3)s2)cc1`, the inhibition is -2.76% (inactive).

For `COC(c1ccccc1)(c1ccccc1)C(Oc1nc(C)cc(C)n1)C(=O)O` (stereo unspecified), the inhibition is 5.25% (inactive).

For `Cc1nc(C)n(-c2ccc(Nc3ncc4ccc(-c5cnn(C)c5)cc4n3)cc2)n1`, the inhibition is 75.2% (active).

Take `CCN(CC)CCOc1ccc(Nc2cc(Nc3ccccc3C(=O)NC)c(C(F)(F)F)cn2)c(OC)c1`: the inhibition was 91.6% (active).

Turning to `c1cnc2ccc(Nc3nc4ncnc(NCc5nc6ccccc6[nH]5)c4[nH]3)cc2c1`, the inhibition was 15.5% (inactive).

With `CCN(CC)C(=O)C1CCCN(c2cc(Nc3ccccc3)nc(N)n2)C1` (stereo unspecified), the inhibition is 13.1% (inactive).

`O=C(NCc1ccccc1)c1csc(Nc2ccc(N3CCOCC3)cc2)n1`: the inhibition is 25.3% (inactive).

`Cc1cnc(-c2ccc(N3CCOCC3)nc2)nc1NCCN1CCOCC1`: the inhibition was 2.67% (inactive).

For `O=C(NCCCN1CCCC1=O)c1cccc(Cl)n1`, the inhibition was 10.3% (inactive).

As to `Cn1nccc1Nc1cc(Nc2ccc(N3CCOCC3)cc2)ncn1`, the inhibition is 17.2% (inactive).

As for `CCNc1ncc(C)c(NCCc2ccc(OC)cc2)n1`, the inhibition is -7.79% (inactive).

Take `CNC(=O)c1ccccc1Nc1nc(Nc2ccc(N3CCOCC3)cc2OC)ncc1Cl`: the inhibition is 77.3% (active).

For the compound `CC(=O)OCc1nc2ccc(-c3ccncc3)cc2[nH]1`, the inhibition is -6.82% (inactive).

As to `COc1cc(Nc2ccc(N3CCC(C(=O)NCc4nc5ccccc5[nH]4)CC3)nn2)cc(OC)c1OC`, the inhibition was 7.51% (inactive).

Consider `OCCNc1nc(Nc2ccc3ncccc3c2)nc2nc[nH]c12`, for which the inhibition was 62.7% (active).

In the case of `Cn1cc(-c2cc(Nc3ccc(-n4cnc(N5CCC(O)CC5)n4)cc3)ncc2Cl)cn1`, the inhibition was -17% (inactive).

As for `FC(F)(F)c1ccc(Cn2cnc3c(Nc4ccc5c(c4)OCO5)nc(N4CCC(N5CCOCC5)CC4)nc32)cc1`, the inhibition was 10% (inactive).

On to `CC(C)n1cnc2c(Nc3ccc(N4CCOCC4)cc3)nc(NC3CCC(O)CC3)nc21` (stereo unspecified), for which the inhibition was 43.6% (active).

As for `c1coc(-c2ccc3cnc(Nc4ccc(-n5cnc(N6CCOCC6)n5)cc4)nc3c2)n1`, the inhibition was 3.23% (inactive).

As to `CC(C)NC(=O)c1cccc(Nc2nccc(-c3ccc4nc(C5CC5)nc(N5CCCC5)c4c3)n2)c1`, the inhibition is -33.9% (inactive).
